Laboratory results reported in the antibiotic and cytotoxicity screens of Wong et al. (2023).
Among all 39,000 compounds or so, about 3,300 (8.5%) were called active. The list comes from a sample in which actives are over-represented; it also holds similar structures and randomly drawn compounds.

The compounds below were run on HepG2 (assay: cytotoxicity call (relative viability < 0.9)). Conditions: 10 µM.

Question: Which cytotoxicity call does the source give for `C[C@H]1CN([C@@H](C)CO)C(=O)c2cc(NC(=O)Nc3ccc(C(F)(F)F)cc3)ccc2O[C@@H]1CN(C)C(=O)Nc1ccc(F)cc1` here?
Answer: inactive

Question: For `Cn1c(=O)c2c(nc(N(CCO)CCO)n2Cc2ccc(F)cc2)n(C)c1=O`, which cytotoxicity call is on record?
Answer: inactive

Question: Which cytotoxicity call does the source give for `C[C@@H]1CCCCO[C@H](CN(C)C(=O)Nc2ccc(C(F)(F)F)cc2)[C@@H](C)CN([C@@H](C)CO)C(=O)c2cc(NS(=O)(=O)c3ccc(F)cc3)ccc2O1` here?
Answer: inactive

Question: Which cytotoxicity call does the source give for `COc1ccc2c(c1OC)C(=O)OC2C1c2c(cc3c(c2OC)OCO3)CCN1C.Cl` (stereo not given) here?
Answer: active

Question: How did the cytotoxicity call turn out when `COc1ccc([C@@H]([C@H](Cc2ccccc2)OC(C)=O)N2C[C@@H](OC(C)=O)[C@@H]3[C@H]([C@@H]2Cc2ccccc2)N(C)O[C@H]3c2ccccc2)cc1` was run?
Answer: inactive

Question: `O=C(CN1CCOCC1)N[C@H]1CC[C@@H](CCNC(=O)C2CCCCC2)O[C@@H]1CO` was tested. Which cytotoxicity call did it give?
Answer: inactive

Question: Which cytotoxicity call does the source give for `CC(C)(C)[S@@](=O)N1Cc2cc(C(=O)N[C@H]3CCN(Cc4ccccc4)C3)nc(-c3cccc(-c4cccnc4)c3)c2[C@H]1CCO` here?
Answer: inactive

Question: Which cytotoxicity call does the source give for `C[C@@H]1CCCCO[C@@H](CN(C)S(=O)(=O)c2cccs2)[C@@H](C)CN([C@@H](C)CO)C(=O)c2cc(NC(=O)Nc3ccc(F)cc3)ccc2O1` here?
Answer: inactive

Question: `CS(=O)(=O)N1CCc2ccc(N)cc2C1` was tested. Which cytotoxicity call did it give?
Answer: inactive

Question: With `O=C(O)CN1CCCCCC1=O` as the compound, how does the cytotoxicity call read?
Answer: inactive

Question: With `C[C@@H]1CN([C@H](C)CO)C(=O)Cc2cc(NS(=O)(=O)c3ccc(F)cc3)ccc2O[C@@H]1CN(C)C(=O)Nc1cccc2ccccc12` as the compound, how does the cytotoxicity call read?
Answer: inactive

Question: Which cytotoxicity call does the source give for `C[C@@H]1CN([C@H](C)CO)C(=O)Cc2cc(NC(=O)Nc3ccc(C(F)(F)F)cc3)ccc2O[C@H]1CN(C)S(=O)(=O)c1ccc(Cl)cc1` here?
Answer: inactive

Question: With `C[C@@H]1CN([C@H](C)CO)C(=O)c2cc(NS(=O)(=O)c3ccccc3)ccc2O[C@@H](C)CCCCO[C@H]1CN(C)C(=O)Nc1ccc(C(F)(F)F)cc1` as the compound, how does the cytotoxicity call read?
Answer: inactive

Question: How did the cytotoxicity call turn out when `C[C@@H]1CN([C@@H](C)CO)C(=O)c2cc(NC(=O)Nc3ccccc3)ccc2O[C@@H](C)C/C=C\CO[C@H]1CN(C)S(=O)(=O)c1ccc(F)cc1` was run?
Answer: inactive

Question: `CC(C)NCC(O)COc1cccc2[nH]c3ccccc3c12` (stereo not given) was tested. Which cytotoxicity call did it give?
Answer: active

Question: With `COC[C@H](NC(=O)c1cnc(C)s1)C(=O)N[C@@H](COC)C(=O)N[C@@H](Cc1ccccc1)C(=O)[C@@]1(C)CO1` as the compound, how does the cytotoxicity call read?
Answer: active

Question: Which cytotoxicity call does the source give for `C[C@H](CO)N1C[C@H](C)[C@H](CN(C)C(=O)Nc2ccc3c(c2)OCO3)OCCCC[C@H](C)Oc2ccc(NC(=O)c3ccncc3)cc2C1=O` here?
Answer: inactive

Question: With `Cn1c(=O)n2n(c1=O)[C@H](C1CC1)C=C1CN3[C@@H]([C@H](Cc4ccccc4)OC(=O)[C@@H]3Cc3ccc(-n4cc(CCC(=O)NO)nn4)cc3)[C@@H]12` as the compound, how does the cytotoxicity call read?
Answer: inactive

Question: Which cytotoxicity call does the source give for `C[C@H](CO)N1C[C@H](C)[C@H](CN(C)C(=O)c2ccccc2F)Oc2ncc(C#Cc3ccncc3)cc2C1=O` here?
Answer: inactive

Question: How did the cytotoxicity call turn out when `Nc1ccccc1C(=O)N[C@H]1CCCCNC1=O` was run?
Answer: inactive

Question: Which cytotoxicity call does the source give for `C[C@H](CO)N1C[C@H](C)[C@H](CN(C)Cc2ccc(C(=O)Nc3ccccc3N)cc2)Oc2c(NS(=O)(=O)c3cn(C)cn3)cccc2C1=O` here?
Answer: inactive

Question: For `C[C@@H]1CCCCO[C@@H](CN(C)C)[C@@H](C)CN([C@H](C)CO)C(=O)c2cc(NC(=O)Nc3ccc(C(F)(F)F)cc3)ccc2O1`, which cytotoxicity call is on record?
Answer: active

Question: How did the cytotoxicity call turn out when `Cc1noc(C)c1S(=O)(=O)N(C)C[C@H]1Oc2ccc(NC(=O)NC(C)C)cc2CC(=O)N([C@H](C)CO)C[C@@H]1C` was run?
Answer: inactive

Question: With `CNC[C@H]1Oc2ccc(NC(=O)Cn3cnnn3)cc2CC(=O)N([C@H](C)CO)C[C@@H]1C` as the compound, how does the cytotoxicity call read?
Answer: inactive

Question: For `C[C@H](CO)N1C[C@H](C)[C@@H](CN(C)C(=O)c2cnccn2)Oc2cc(C#CCC3CCCC3)ccc2S1(=O)=O`, which cytotoxicity call is on record?
Answer: active

Question: How did the cytotoxicity call turn out when `C[C@@H]1CN([C@@H](C)CO)C(=O)c2cccc(NS(C)(=O)=O)c2O[C@H]1CN(C)C(=O)Nc1ccccc1` was run?
Answer: inactive

Question: For `CCS(=O)(=O)Nc1ccc2c(c1)CC(=O)N2`, which cytotoxicity call is on record?
Answer: inactive

Question: Which cytotoxicity call does the source give for `C[C@H](CO)N1C[C@H](C)[C@@H](CN(C)Cc2ccc(Cl)c(Cl)c2)OCCCC[C@H](C)Oc2ccc(NC(=O)Nc3ccc4c(c3)OCO4)cc2C1=O` here?
Answer: inactive

Question: For `COC(=O)c1ccc(Cn2cc(C(=O)NO)nn2)o1`, which cytotoxicity call is on record?
Answer: inactive

Question: `C[C@@H]1CN([C@H](C)CO)C(=O)CCCn2nncc2CO[C@@H]1CN(C)S(=O)(=O)c1cn(C)cn1` was tested. Which cytotoxicity call did it give?
Answer: inactive

Question: Which cytotoxicity call does the source give for `CC(C)NC(=O)N(C)C[C@@H]1Oc2ccc(NC(=O)Cn3cnnn3)cc2C(=O)N([C@H](C)CO)C[C@H]1C` here?
Answer: inactive

Question: For `Cc1ccc(S(=O)(=O)N(C)C[C@H]2Oc3ccc(NC(=O)Nc4ccc(C(F)(F)F)cc4)cc3C(=O)N([C@H](C)CO)C[C@@H]2C)cc1`, which cytotoxicity call is on record?
Answer: inactive

Question: Which cytotoxicity call does the source give for `O=C(NO)c1cccc(C(=O)N/N=C/c2cc(I)cc(I)c2O)c1` here?
Answer: inactive

Question: With `CC(C)NC(=O)N(C)C[C@@H]1Oc2c(NC(=O)C3CCCCC3)cccc2C(=O)N([C@@H](C)CO)C[C@@H]1C` as the compound, how does the cytotoxicity call read?
Answer: active

Question: `C[C@@H]1CCCCO[C@H](CN(C)C(=O)C2CCCCC2)[C@H](C)CN([C@@H](C)CO)C(=O)c2cc(NC(=O)Nc3ccc4c(c3)OCO4)ccc2O1` was tested. Which cytotoxicity call did it give?
Answer: inactive

Question: Which cytotoxicity call does the source give for `Cc1noc(C)c1NC(=O)Nc1ccc2c(c1)C(=O)N([C@@H](C)CO)C[C@@H](C)[C@H](CN(C)C(=O)c1ccccc1)OCCCC[C@@H](C)O2` here?
Answer: inactive

Question: Which cytotoxicity call does the source give for `C[C@@H]1CN([C@@H](C)CO)C(=O)c2cc(NC(=O)Nc3ccc(C(F)(F)F)cc3)ccc2O[C@@H]1CN(C)Cc1ccccc1` here?
Answer: active

Question: How did the cytotoxicity call turn out when `CO[C@H]1CN(C)C(=O)c2ccc(NC(=O)C3CC3)cc2OC[C@@H](C)N(C(=O)CN2CCOCC2)C[C@H]1C` was run?
Answer: inactive

Question: How did the cytotoxicity call turn out when `O=C(C[C@H]1CC[C@H]2[C@@H](COC[C@@H](O)CN2Cc2cc(F)ccc2F)O1)N[C@H]1CCN(Cc2ccccc2)C1` was run?
Answer: active

Question: How did the cytotoxicity call turn out when `COCC#Cc1cnc2c(c1)C(=O)N([C@@H](C)CO)C[C@@H](C)[C@H](CN(C)C(=O)c1ccc3c(c1)OCO3)O2` was run?
Answer: inactive

Question: With `CC(C)(C)[S@](=O)N1Cc2cc(C(=O)NCc3ccncc3)nc(-c3cccc(-c4ccc(C#N)cc4)c3)c2[C@@H]1CCO` as the compound, how does the cytotoxicity call read?
Answer: inactive

Question: With `O=C(C[C@@H]1C[C@H]2c3cc(NC(=O)c4ccc5c(c4)OCO5)ccc3O[C@H]2[C@H](CO)O1)NCCc1ccccc1` as the compound, how does the cytotoxicity call read?
Answer: inactive

Question: `Cc1ccc(S(=O)(=O)Nc2cccc3c2O[C@H](CN(C)Cc2ccc(-c4ccccc4)cc2)[C@H](C)CN([C@H](C)CO)C3=O)cc1` was tested. Which cytotoxicity call did it give?
Answer: active

Question: For `C[C@@H]1CN([C@@H](C)CO)C(=O)Cc2cc(NS(C)(=O)=O)ccc2O[C@@H]1CN(C)S(=O)(=O)c1cccs1`, which cytotoxicity call is on record?
Answer: inactive

Question: Which cytotoxicity call does the source give for `C[C@@H]1CN([C@H](C)CO)C(=O)c2cc(NC(=O)Cc3ccccc3)ccc2O[C@@H](C)CCCCO[C@@H]1CN(C)Cc1ccncc1` here?
Answer: inactive

Question: Which cytotoxicity call does the source give for `COCC#Cc1cnc2c(c1)C(=O)N([C@H](C)CO)C[C@@H](C)[C@H](CN(C)S(=O)(=O)c1cn(C)cn1)O2` here?
Answer: inactive

Question: With `CCCCCCCCCC(=O)N[C@H]1[C@H](Oc2c3cc4cc2Oc2ccc(cc2Cl)[C@@H](O[C@@H]2O[C@H](CO)[C@@H](O)[C@H](O)[C@H]2NC(C)=O)[C@@H]2NC(=O)[C@H](NC(=O)[C@@H]4NC(=O)[C@H]4NC(=O)[C@@H](Cc5ccc(c(Cl)c5)O3)NC(=O)[C@@H](N)c3ccc(O)c(c3)Oc3cc(O)cc4c3)c3ccc(O)c(c3)-c3c(O[C@H]4O[C@H](CO)[C@@H](O)[C@H](O)[C@@H]4O)cc(O)cc3[C@H](C(=O)O)NC2=O)O[C@H](CO)[C@@H](O)[C@@H]1O` as the compound, how does the cytotoxicity call read?
Answer: inactive

Question: How did the cytotoxicity call turn out when `O=C(NCCCO)c1cc2ccccc2oc1=O` was run?
Answer: inactive

Question: `COc1ccc(S(=O)(=O)Nc2ccc3c(c2)CC(=O)N([C@@H](C)CO)C[C@@H](C)[C@H](CN(C)Cc2ccc(Cl)c(Cl)c2)O3)cc1` was tested. Which cytotoxicity call did it give?
Answer: inactive

Question: Which cytotoxicity call does the source give for `CN(CC=CC#CC(C)(C)C)Cc1cccc2ccccc12.Cl` here?
Answer: inactive

Question: Which cytotoxicity call does the source give for `C[C@H]1CN([C@@H](C)CO)C(=O)c2cccc(NC(=O)c3ccc(-c4nccs4)cc3)c2O[C@H]1CN(C)Cc1ccc(C(=O)Nc2ccccc2N)cc1` here?
Answer: inactive

Question: With `C[C@@H]1CN([C@@H](C)CO)C(=O)c2cc(NC(=O)Nc3ccc(F)cc3)ccc2O[C@H]1CN(C)CC1CCCCC1` as the compound, how does the cytotoxicity call read?
Answer: inactive

Question: How did the cytotoxicity call turn out when `COc1ccccc1C#Cc1ccc2c(c1)O[C@@H](CN(C)Cc1ccncc1)[C@@H](C)CN([C@@H](C)CO)S2(=O)=O` was run?
Answer: inactive

Question: Which cytotoxicity call does the source give for `COc1ccc(S(=O)(=O)Nc2ccc3c(c2)CC(=O)N([C@H](C)CO)C[C@@H](C)[C@H](CN(C)S(=O)(=O)c2cccs2)O3)cc1` here?
Answer: inactive

Question: Which cytotoxicity call does the source give for `O=C(NCC(=O)N1CCOCC1)c1ccccc1` here?
Answer: inactive

Question: `C[C@@H]1CN([C@@H](C)CO)C(=O)Cc2cc(NC(=O)Cn3cnnn3)ccc2O[C@H]1CN(C)C(=O)Nc1ccccc1` was tested. Which cytotoxicity call did it give?
Answer: inactive

Question: With `C[C@@H]1CN([C@H](C)CO)C(=O)c2cc(NS(=O)(=O)c3ccc(F)cc3)ccc2O[C@@H](C)CCCCO[C@@H]1CN(C)S(=O)(=O)c1ccc(Cl)cc1` as the compound, how does the cytotoxicity call read?
Answer: inactive

Question: `C[C@H](CO)N1C[C@H](C)[C@H](CN(C)S(=O)(=O)c2ccc(Cl)cc2)OCCCC[C@H](C)Oc2ccc(NS(=O)(=O)c3ccc(F)cc3)cc2C1=O` was tested. Which cytotoxicity call did it give?
Answer: active

Question: With `C[C@@H]1CCCCO[C@H](CN(C)C(=O)C2CCCCC2)[C@@H](C)CN([C@H](C)CO)C(=O)c2cc(NC(=O)c3ccncc3)ccc2O1` as the compound, how does the cytotoxicity call read?
Answer: inactive

Question: Which cytotoxicity call does the source give for `C[C@H]1CN([C@@H](C)CO)C(=O)c2cc(NC(=O)Cn3cnnn3)ccc2O[C@@H]1CN(C)Cc1ccc2c(c1)OCO2` here?
Answer: inactive

Question: How did the cytotoxicity call turn out when `C[C@H]1CN([C@@H](C)CO)C(=O)c2cccc(NS(=O)(=O)c3ccc(F)cc3)c2O[C@@H]1CN(C)Cc1ccc(Cl)c(Cl)c1` was run?
Answer: inactive

Question: For `C[C@@H]1CCCCO[C@H](CN(C)Cc2ccncc2)[C@H](C)CN([C@@H](C)CO)C(=O)c2cc(NC(=O)Cc3ccccc3)ccc2O1`, which cytotoxicity call is on record?
Answer: inactive

Question: `CO[C@@H](CCO)[C@@H](O)c1ccc(O)c(F)c1` was tested. Which cytotoxicity call did it give?
Answer: inactive

Question: Which cytotoxicity call does the source give for `COc1ccc(CN(C)C[C@H]2OCCCC[C@H](C)Oc3ccc(NS(=O)(=O)c4ccc(C)cc4)cc3C(=O)N([C@@H](C)CO)C[C@H]2C)cc1` here?
Answer: inactive

Question: For `C=C1C[C@]23CC[C@@H]4[C@@](C)(CCC[C@@]4(C)C(=O)O)[C@H]2CC[C@H]1C3`, which cytotoxicity call is on record?
Answer: active
